# Measurements published in PubChem BioAssay (Tox21).
# Records with an inconclusive call do not appear. A call without a number means that no potency is given here. The source holds several records for some structures; these can differ, active in one and inactive in another. Active and inactive are the calls of the source. Unless noted, the call rests on the fitted dose curve.
# Experiments:
# [1] = Nuclear factor erythroid 2-related factor 2/antioxidant responsive element (Nrf2/ARE) small molecule agonists: luciferase reporter gene qHTS assay in human keratinocytes (AID 1919969); further: nearly all actives have a fitted effect of over 35% in size; further: potency means the concentration at half of the fitted maximal effect
# [2] = molecular target: Gonadotropin-releasing hormone receptor (Homo sapiens) (UniProt P30968); assay: Human gonadotropin-releasing hormone receptor (GnRHR) small molecule agonists, calcium flux assay in GnRHR-HEK293 cells (AID 1920063); further: nearly all actives have a fitted effect of over 35% in size; further: potency means the concentration at half of the fitted maximal effect
# Method in brief: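 Agonist activity was measured as intracellular calcium flux in HEK293 cells engineered to stably express human GnRHR. After dye loading for 1 hour at 37 C, compounds in DMSO were added and fluorescence was followed for 3 minutes.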
# [3] = G protein-coupled receptor (GPCR) small molecule agonists, calcium flux assay: HEK293 wild type cell line counter screen (AID 1920065); further: potency means the concentration at half of the fitted maximal effect
# Method in brief: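 Seed cells, incubate 18 h (37 C, 5% CO2); add calcium dye, 1 h at 37 C; pin-transfer compounds, ATP control or DMSO; read fluorescence 480/540 nm each second for 3 min.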
# [4] = p53 small molecule agonists, cell-based qHTS assay with human liver microsomes: qHTS cell viability counter screen (AID 1963579); further: nearly all actives have a fitted effect of over 45% in size; further: potency means the concentration at half of the fitted maximal effect
# Method in brief: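 Metabolic activation used human liver microsomes and NADPH, both 0.5 mg/mL final, over 16 hours at 37 C on p53RE-bla cells (4,000/well). Cytotoxicity measured by CellTiter-Glo luminescence, 30 min at room temperature.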
# [5] = p53 small molecule agonists, cell-based qHTS assay with rat liver microsomes: qHTS cell viability counter screen (AID 1963580); further: nearly all actives have a fitted effect of over 45% in size; further: potency means the concentration at half of the fitted maximal effect
# Method in brief: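 Cytotoxicity counter screen: intracellular ATP read by CellTiter-Glo luminescence in the p53 reporter wells. HCT-116 p53RE-bla cells were treated for 16 h at 37 C alongside rat liver microsomes and NADPH, each 0.5 mg/mL final.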
# [6] = p53 small molecule agonists, cell-based qHTS assay: qHTS cell viability counter screen (AID 1963581); further: nearly all actives have a fitted effect of over 45% in size; further: potency means the concentration at half of the fitted maximal effect
# Method in brief: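 Viability was counter-screened in parallel with the p53 agonist reporter by measuring intracellular ATP luminescence in the same HCT-116 p53RE-bla wells after 16 h compound treatment at 37 C.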
# [7] = molecular target: 5-hydroxytryptamine receptor 2A (Homo sapiens) (UniProt P28223); assay: 5-hydroxytryptamine receptor 2A (HTR2A) small molecule antagonists, cell-based qHTS assay (AID 1963586); further: nearly all actives have a fitted effect of over 45% in size; further: potency means the concentration at half of the fitted maximal effect
# Method in brief: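 CHO cells stably expressing human HTR2A were plated for 18 h at 37 C, then loaded with calcium dye for 1 h. Compounds were preincubated 5 min at room temperature before DOI (4 nM solution) was added. Kinetic fluorescence was read for 3 min.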
# [8] = molecular target: 5-hydroxytryptamine receptor 2A (Homo sapiens) (UniProt P28223); assay: 5-hydroxytryptamine receptor 2A (HTR2A) small molecule agonists, cell-based qHTS assay (AID 1963587); further: nearly all actives have a fitted effect of over 30% in size; further: potency means the concentration at half of the fitted maximal effect
# Method in brief: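 Kinetic calcium-flux fluorescence (2 min, 1 sec intervals) after compound addition in agonist mode. HTR2A-CHO cells were cultured 18 h, then dye-loaded 1 h at 37 C.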
# [9] = molecular target: Muscarinic acetylcholine receptor M1 (Homo sapiens) (UniProt P11229); assay: Cholinergic receptor muscarinic 1 (CHRM1) small molecule agonists, cell-based qHTS assay (AID 1963589); further: nearly all actives have a fitted effect of over 35% in size; further: potency means the concentration at half of the fitted maximal effect
# Method in brief: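 Cells were plated and incubated 18 h at 37 C/5% CO2, loaded with calcium dye for 1 h at 37 C, then treated with compounds in DMSO. Fluorescence was recorded kinetically at 1 sec intervals.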
# [10] = cAMP Responsive Elements (CRE) small molecule agonists, cell-based qHTS assay (AID 1963590)
# Method in brief: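 Cells carrying a CRE-driven beta-lactamase reporter (HEK 293T) are seeded, incubated overnight (18 h), and treated with test compounds for 3 h at 37 C; reporter activity is then detected with a FRET substrate after 2 h at room temperature.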
# [11] = cAMP Responsive Elements (CRE) small molecule antagonists, cell-based qHTS assay (AID 1963591; active means well fitted inhibition curve with a large enough effect in the signal ratio in the repeat runs, not every such curve was filed as active; the % refers to the signal ratio)
# Method in brief: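 Cells (CRE-bla HEK 293T, DMEM with 10% dialyzed FBS and 25 mM HEPES) are seeded and incubated 18 h. Compounds are added with NKH477 agonist at 0.25 uM final for 3 h, then FRET substrate for 2 h.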
# [12] = molecular target: Beta-2 adrenergic receptor (Homo sapiens) (UniProt P07550); assay: Adrenergic beta2 receptor (ADRB2) small molecule antagonists, cell-based qHTS assay (AID 1963592); further: nearly all actives have a fitted effect of over 50% in size; further: potency means the concentration at half of the fitted maximal effect
# Method in brief: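 Assay format: CHO-ADRB2 cells, 18-20hr seeding at 37C/5% CO2, then compound plus 1nM isoproterenol agonist mix for 0.5hr RT. Homogeneous time-resolved fluorescence cAMP detection after 1hr, expressed as 665/615 nm ratio.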
# [13] = molecular target: Beta-2 adrenergic receptor (Homo sapiens) (UniProt P07550); assay: Adrenergic beta2 receptor (ADRB2) small molecule agonists, cell-based qHTS assay (AID 1963593); further: potency means the concentration at half of the fitted maximal effect;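 on activation: CHO cells stably overexpressing human ADRB2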
# Method in brief: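 CHO cells stably over-expressing ADRB2 were plated overnight at 37C, then dosed with compounds plus a stimulation mix containing 100uM IBMX and 25uM Ro-20-1724 for 0.5hr at room temperature. cAMP was measured by HTRF competition, 1hr.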
# [14] = molecular target: D(2) dopamine receptor (Homo sapiens) (UniProt P14416); assay: Dopamine D2 receptor (DRD2) small molecule antagonists, cell-based qHTS assay (AID 1963595; active means well fitted inhibition curve with a large enough effect in the signal ratio in the repeat runs, with a control signal flat; the % refers to the signal ratio; further: potency means the concentration at half of the fitted maximal effect)
# Method in brief: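 Antagonist mode in DRD2-HEK293 cells: after compound addition with 0.1 mM Ro20-1724, cells received quinpirole (12 nM) and NKH477 (200 nM) for 30 min at room temperature; HTRF cAMP read after 1 h detection.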
# [15] = molecular target: KiSS-1 receptor (Homo sapiens) (UniProt Q969F8); assay: Human kisspeptin (KISS1R) small molecule agonists, calcium flux assay in KISS1R-HEK293 cells (AID 1920064; active means well fitted activation curve with a large enough effect in the repeat runs; further: potency means the concentration at half of the fitted maximal effect)
# Method in brief: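 Agonist activity is monitored as intracellular calcium rise in engineered HEK293 cells carrying human KISS1R. Cells are dye-loaded for 1 h at 37 C before compound addition, and fluorescence is recorded for 3 min.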
# [16] = p53 small molecule agonists, cell-based qHTS assay with human liver microsomes (AID 1963577);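 further: p53 response element beta-lactamase reporter cells with liver microsomes plus NADPH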
# Method in brief: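 With metabolic activation: human liver microsomes (0.5 mg/mL final) plus NADPH (0.5 mg/mL final) added alongside compounds to p53RE-bla cells; 16 h 37 C exposure; beta-lactamase read by LiveBLAzer fluorescence.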
# [17] = p53 small molecule agonists, cell-based qHTS assay with rat liver microsomes (AID 1963578)
# Method in brief: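 Metabolic activation by rat liver microsomes and NADPH, each 0.5 mg/mL final, added right after compounds to p53RE-bla reporter cells (4,000/well, plated 5 h earlier). 16 h at 37 C, then LiveBLAzer substrate for 2 h at room temperature in the dark; fluorescence read-out.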
# [18] = p53 small molecule agonists, cell-based qHTS assay (AID 1963582; active means well fitted activation curve with a large enough effect in the signal ratio in the repeat runs, not every such curve was filed as active; the % refers to the signal ratio)
# Method in brief: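 Cells carrying a p53-responsive bla reporter are treated with test compounds for 16 h at 37 C; beta-lactamase activity is then detected with LiveBLAzer B/G FRET substrate after 2 h at room temperature.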
# [19] = molecular target: Muscarinic acetylcholine receptor M1 (Homo sapiens) (UniProt P11229); assay: Cholinergic receptor muscarinic 1 (CHRM1) small molecule antagonists, cell-based qHTS assay (AID 1963588); further: nearly all actives have a fitted effect of over 40% in size; further: potency means the concentration at half of the fitted maximal effect
# Method in brief: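 Compounds were tested at 15 concentrations in three independent runs. Dye-loaded CHRM1-CHO cells were exposed 5 min at room temperature before stimulation by acetylcholine added at 50nM. Intracellular calcium was read kinetically on FDSS for 3 min.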
# [20] = molecular target: D(2) dopamine receptor (Homo sapiens) (UniProt P14416); assay: Dopamine D2 receptor (DRD2) small molecule agonists, cell-based qHTS assay (AID 1963594); further: nearly all actives have a fitted effect of over 35% in size
# Method in brief: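 cAMP accumulation in DRD2-HEK293 cells measured by HTRF after 1 h detection; compounds added 10 min before NKH477 (200nM […]) forskolin-analogue stimulation, 30 min at room temperature, with Ro20-1724 present at 0.1 mM final.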
# 5-hydroxytryptamine receptor 2A (Homo sapiens), sequence (P28223 whole entry, looked up): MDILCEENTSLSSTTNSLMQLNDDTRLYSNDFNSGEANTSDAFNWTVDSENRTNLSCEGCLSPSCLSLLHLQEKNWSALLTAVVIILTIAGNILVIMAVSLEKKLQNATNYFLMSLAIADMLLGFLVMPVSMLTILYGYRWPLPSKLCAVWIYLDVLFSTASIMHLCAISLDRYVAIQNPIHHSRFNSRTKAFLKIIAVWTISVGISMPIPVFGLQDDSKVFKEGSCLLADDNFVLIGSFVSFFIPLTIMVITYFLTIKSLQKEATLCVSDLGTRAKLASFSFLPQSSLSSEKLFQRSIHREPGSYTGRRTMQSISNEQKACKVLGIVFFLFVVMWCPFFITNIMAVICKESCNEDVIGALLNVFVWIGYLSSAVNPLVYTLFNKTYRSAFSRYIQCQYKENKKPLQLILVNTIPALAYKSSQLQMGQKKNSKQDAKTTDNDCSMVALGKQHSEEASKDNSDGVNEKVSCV
# Beta-2 adrenergic receptor (Homo sapiens), sequence (P07550 whole entry, looked up): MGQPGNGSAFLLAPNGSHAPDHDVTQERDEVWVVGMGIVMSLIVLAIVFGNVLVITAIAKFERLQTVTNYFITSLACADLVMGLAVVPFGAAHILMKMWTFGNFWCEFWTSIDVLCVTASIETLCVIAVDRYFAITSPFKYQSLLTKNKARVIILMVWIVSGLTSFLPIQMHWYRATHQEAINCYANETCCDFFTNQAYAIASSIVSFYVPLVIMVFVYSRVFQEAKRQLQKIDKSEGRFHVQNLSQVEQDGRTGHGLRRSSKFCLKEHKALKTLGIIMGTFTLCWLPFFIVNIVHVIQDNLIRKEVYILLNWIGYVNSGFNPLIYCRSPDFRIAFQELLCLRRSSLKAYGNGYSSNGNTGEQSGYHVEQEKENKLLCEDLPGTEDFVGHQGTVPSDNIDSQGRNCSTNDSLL
# Gonadotropin-releasing hormone receptor (Homo sapiens), sequence (P30968 whole entry, looked up): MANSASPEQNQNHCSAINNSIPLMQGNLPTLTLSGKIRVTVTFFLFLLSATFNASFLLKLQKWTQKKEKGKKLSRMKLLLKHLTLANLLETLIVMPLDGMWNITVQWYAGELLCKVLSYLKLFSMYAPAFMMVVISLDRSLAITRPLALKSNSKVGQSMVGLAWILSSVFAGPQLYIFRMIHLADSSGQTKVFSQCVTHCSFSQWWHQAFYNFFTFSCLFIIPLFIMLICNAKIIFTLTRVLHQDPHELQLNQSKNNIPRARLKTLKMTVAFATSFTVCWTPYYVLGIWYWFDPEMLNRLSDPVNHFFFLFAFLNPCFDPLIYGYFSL
# Muscarinic acetylcholine receptor M1 (Homo sapiens), sequence (P11229 whole entry, looked up): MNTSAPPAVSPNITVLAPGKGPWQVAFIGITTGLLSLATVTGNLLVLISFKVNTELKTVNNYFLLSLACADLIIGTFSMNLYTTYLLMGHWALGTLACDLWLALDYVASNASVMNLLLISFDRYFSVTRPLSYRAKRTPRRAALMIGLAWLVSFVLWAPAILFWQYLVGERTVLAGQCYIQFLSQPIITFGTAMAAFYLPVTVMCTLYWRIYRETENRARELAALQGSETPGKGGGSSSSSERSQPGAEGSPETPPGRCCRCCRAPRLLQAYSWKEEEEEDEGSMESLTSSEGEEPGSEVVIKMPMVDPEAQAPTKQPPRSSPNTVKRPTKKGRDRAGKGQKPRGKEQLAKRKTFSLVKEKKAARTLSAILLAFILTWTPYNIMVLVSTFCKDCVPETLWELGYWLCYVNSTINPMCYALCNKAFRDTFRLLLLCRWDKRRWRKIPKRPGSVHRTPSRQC
# KiSS-1 receptor (Homo sapiens), sequence (Q969F8 whole entry, looked up): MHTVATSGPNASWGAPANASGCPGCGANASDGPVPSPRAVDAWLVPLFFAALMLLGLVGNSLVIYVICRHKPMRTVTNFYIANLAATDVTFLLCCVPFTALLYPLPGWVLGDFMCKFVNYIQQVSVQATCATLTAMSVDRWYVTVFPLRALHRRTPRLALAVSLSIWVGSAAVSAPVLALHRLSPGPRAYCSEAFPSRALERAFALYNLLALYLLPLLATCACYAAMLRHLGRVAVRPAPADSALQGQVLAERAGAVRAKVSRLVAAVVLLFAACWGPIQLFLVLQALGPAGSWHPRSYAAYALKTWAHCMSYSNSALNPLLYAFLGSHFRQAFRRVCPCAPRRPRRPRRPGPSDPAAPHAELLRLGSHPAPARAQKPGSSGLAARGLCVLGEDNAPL
# D(2) dopamine receptor (Homo sapiens), sequence (P14416 whole entry, looked up): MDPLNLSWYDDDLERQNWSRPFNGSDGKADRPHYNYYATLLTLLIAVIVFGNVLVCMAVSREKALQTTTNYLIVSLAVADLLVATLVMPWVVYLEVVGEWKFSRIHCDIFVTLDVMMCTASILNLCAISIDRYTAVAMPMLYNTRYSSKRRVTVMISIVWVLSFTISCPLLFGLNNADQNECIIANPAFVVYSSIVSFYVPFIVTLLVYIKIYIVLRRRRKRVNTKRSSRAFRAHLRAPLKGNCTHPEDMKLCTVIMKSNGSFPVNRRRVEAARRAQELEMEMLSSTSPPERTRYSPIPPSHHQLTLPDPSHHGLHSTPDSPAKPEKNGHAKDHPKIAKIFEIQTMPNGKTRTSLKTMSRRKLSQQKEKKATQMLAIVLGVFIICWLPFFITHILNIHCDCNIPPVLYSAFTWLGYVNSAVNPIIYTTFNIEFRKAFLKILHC
Compound,Potency [1],Potency [2],Potency [3],Potency [4],Potency [5],Potency [6],Potency [7],Potency [8],Potency [9],Potency [10],Potency [11],Potency [12],Potency [13],Potency [14],Potency [15],Potency [16],Potency [17],Potency [18],Potency [19],Potency [20]
CCOP(=S)(Oc1ccc([N+](=O)[O-])cc1)c1ccccc1 (stereo not given),inactive,inactive,inactive,inactive,inactive,inactive,inactive,inactive,inactive,inactive,inactive,inactive,inactive,inactive,,,,,,
O=NN1CCNCC1,76.1 µM (active),,inactive,,inactive,inactive,inactive,inactive,inactive,inactive,inactive,inactive,,inactive,inactive,inactive,inactive,inactive,inactive,
[O-][Br+2]([O-])O,inactive,inactive,inactive,inactive,inactive,inactive,inactive,inactive,inactive,inactive,inactive,inactive,,inactive,,inactive,inactive,inactive,inactive,inactive
CC(C)(C)C(O)C(Oc1ccc(Cl)cc1)n1cncn1 (stereo not given),68.6 µM (active),inactive,inactive,inactive,,inactive,,inactive,,inactive,,,,inactive,,,inactive,inactive,,
COP(=S)(OC)Oc1ccc([N+](=O)[O-])cc1Cl,inactive,inactive,inactive,,inactive,inactive,inactive,inactive,inactive,inactive,inactive,,,,inactive,,,inactive,,inactive
N#CC(C#N)=C(C#N)C#N,inactive,inactive,,inactive,inactive,inactive,inactive,inactive,,inactive,inactive,inactive,,,inactive,inactive,inactive,inactive,inactive,
C[C@H](N)[C@H](O)c1ccc(O)c(O)c1,inactive,,inactive,inactive,inactive,inactive,,inactive,inactive,,inactive,,7.5 µM (active),,inactive,inactive,inactive,inactive,inactive,inactive
C=CC(=O)[O][Sn]([CH2]CCC)([CH2]CCC)[CH2]CCC,1.37 µM (active),,38.9 µM (active),5.13 µM (active),,1.62 µM (active),3.75 µM (active),12.3 µM (active),11 µM (active),,,0.969 µM (active),,2.43 µM (active),19.5 µM (active),inactive,inactive,,,inactive
O=C1NCN(c2ccccc2)C12CCN(CCCOc1ccc(F)cc1)CC2,inactive,9.52 µM (active),10.7 µM (active),,inactive,,,,4.77 µM (active),inactive,,5.96 µM (active),,0.106 µM (active),,inactive,inactive,,,
CCOP(=S)(OCC)Oc1cc(Cl)c(Br)cc1Cl,61.1 µM (active),inactive,,,inactive,inactive,inactive,inactive,inactive,,,inactive,,inactive,inactive,,,,inactive,inactive
O=[N+]([O-])c1cc(C(F)(F)F)cc([N+](=O)[O-])c1Cl,inactive,inactive,,inactive,inactive,,inactive,,inactive,,inactive,inactive,,inactive,inactive,,,,inactive,inactive
BrC(Br)C(Br)(Br)Br,inactive,,inactive,inactive,inactive,inactive,inactive,55.3 µM (active),inactive,,,,,inactive,inactive,inactive,inactive,,inactive,inactive
CC(C)(c1ccccc1)c1ccc(O)cc1,inactive,inactive,,45.4 µM (active) and inactive,inactive,,33.2 µM (active) and inactive,54.5 µM (active) and inactive,inactive,,,inactive,inactive,61.1 µM (active),inactive,inactive,inactive,inactive,inactive,inactive
CCN(CC)C(=O)[C@@H]1C=C2c3cccc4[nH]cc(c34)C[C@H]2N(C)C1,inactive,,inactive,inactive,inactive,,inactive,,,,,,,,inactive,inactive,inactive,inactive,inactive,
Cc1cc(C2CC2)nc(Nc2ccccc2)n1,68.6 µM (active),,inactive,inactive,,inactive,inactive,inactive,inactive,,,54.5 µM (active),,inactive,inactive,inactive,inactive,inactive,14.9 µM (active),inactive
c1cc2ccc3cccc4ccc(c1)c2c34,inactive,inactive,inactive,,,,inactive,inactive,,,,,,,inactive,,,,inactive,
CC(C)(C)c1cc([N+](=O)[O-])cc(C(C)(C)C)c1O,34.4 µM (active),inactive,,inactive,inactive,inactive,inactive,inactive,inactive,,,,inactive,inactive,inactive,inactive,inactive,,,inactive
CCC[CH2][Sn]([CH2]CCC)([CH2]CCC)[O]C(=O)c1ccccc1,0.969 µM (active),,inactive,3.24 µM (active),4.58 µM (active),1.62 µM (active),1.33 µM (active),21.9 µM (active),,,,0.864 µM (active),,4.86 µM (active),19.5 µM (active),inactive,inactive,,,inactive
S=C=NCCc1ccccc1,43.4 µM (active),inactive,,inactive,inactive,inactive,inactive,inactive,inactive,,inactive,inactive,inactive,inactive,inactive,inactive,inactive,inactive,inactive,inactive
